GDH-TPI inh: counter-screen for M. tuberculosis FBA inhibitors: GDH-TPI coupled enzymes | AID 588335 | 360,000 tested, 1.2% active | inhibition, % at 4.8 µM | GDH-TPI coupled enzyme counterscreen, NADH absorbance; in the data active means inhibition above about 30%
BoNT A protease: BoNT A light chain protease inhibition; multiplex microsphere protease substrate cleavage, flow cytometry; inhibition, % at 10 µM; 360,000 tested, 0.17% active
Autofluor counter: counter-screen for toxin protease inhibitors: compound fluorescence; compound autofluorescence counterscreen, microsphere flow cytometry; hits give high values; fluorescence intensity (concentration not given with the values); 360,000 tested, 3.1% active; AID 624483; in the data active means fluorescence intensity above about 16000; inconclusive means no clear call, values can overlap the other calls
Anthrax LF prot: blocks Bacillus anthracis lethal factor protease; 360,000 tested, 0.12% active; multiplex microsphere protease cleavage assay, LF; inhibition, % at 10 µM; AID 588501
Target sequence (P15917 whole entry, looked up): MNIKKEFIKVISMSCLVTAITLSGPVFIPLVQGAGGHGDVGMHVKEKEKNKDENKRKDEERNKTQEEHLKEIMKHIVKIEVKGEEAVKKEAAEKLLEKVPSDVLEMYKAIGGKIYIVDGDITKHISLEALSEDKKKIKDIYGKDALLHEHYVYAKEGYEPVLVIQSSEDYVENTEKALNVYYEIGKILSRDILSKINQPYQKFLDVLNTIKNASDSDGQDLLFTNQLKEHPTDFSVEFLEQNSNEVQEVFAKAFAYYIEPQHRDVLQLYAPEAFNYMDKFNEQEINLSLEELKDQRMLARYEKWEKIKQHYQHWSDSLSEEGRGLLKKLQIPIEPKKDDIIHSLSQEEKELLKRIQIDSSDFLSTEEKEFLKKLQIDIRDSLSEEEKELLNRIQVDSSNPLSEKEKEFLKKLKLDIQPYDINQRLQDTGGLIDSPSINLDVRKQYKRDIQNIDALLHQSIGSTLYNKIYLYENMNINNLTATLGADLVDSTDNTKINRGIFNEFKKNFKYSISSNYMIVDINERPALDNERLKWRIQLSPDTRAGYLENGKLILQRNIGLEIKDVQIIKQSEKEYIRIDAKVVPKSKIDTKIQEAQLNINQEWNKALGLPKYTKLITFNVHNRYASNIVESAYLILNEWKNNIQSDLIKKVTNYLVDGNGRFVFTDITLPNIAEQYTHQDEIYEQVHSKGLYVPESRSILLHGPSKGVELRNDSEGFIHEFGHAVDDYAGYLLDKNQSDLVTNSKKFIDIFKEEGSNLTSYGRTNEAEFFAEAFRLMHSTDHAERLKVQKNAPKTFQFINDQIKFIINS
BoNT-F LC inh: inhibitors of Botulinum neurotoxin F light chain protease | AID 588497 | Multiplex microsphere protease cleavage assay, flow cytometry | 360,000 tested, 0.22% active | inhibition, % at 10 µM; in the data active means inhibition above about 35%, passing the limit was not always enough; inconclusive means no clear call, values can overlap the other calls
FBA Mtb inh: inhibitors of M. tuberculosis fructose-bisphosphate aldolase; 360,000 tested, 2.3% active; inhibition, % at 1 µM; P9WQA3; purified M. tuberculosis FBA, fluorescence read-out; AID 588726; in the data active means inhibition above about 27%
Large screens that a line does not name were inactive. A selection: hits, their analogues and other compounds. The true share with any hit is near 6.7%. Unless noted, no stated cut-off is given here; in the data, active means inhibition above about 30%; inconclusive means no clear call, values can overlap the other calls; inactive means below that.

COc1ccc(N/C=C2/CCCCC2=O)cc1	Autofluor counter 21936
CC(C)NC(=O)CC1Nc2c3ccccc3nc(=S)n2C1=O (stereo not drawn)	none
COc1ccc(C(=O)NCC(=O)N2CCC3(CC2)NCCc2[nH]cnc23)cc1	none
CCOc1ccc(-c2nc(C#N)c(NCC(C)C)o2)cc1	FBA Mtb inh 156
O=C(Nc1ccc(Cl)cc1)N1CCOC12CCCCC2	none
CCc1cccc2c(C(=O)C(F)(F)F)cn(CC(=O)NCC3CCCO3)c12 (stereo not drawn)	none
O=c1cc(CCc2ccccc2)[nH]c(=O)[nH]1	none (no result: GDH-TPI inh)
CC1(C)CCCN(C(=O)c2coc(=O)c(Br)c2)C1	FBA Mtb inh 51
O=C(CCS(=O)(=O)Cc1ccccc1)N1CCc2ccccc2C1	Autofluor counter 21963
COc1ccc(OC)c(/C=N/NC(=O)CCCC(=O)Nc2cccc(Br)c2)c1	FBA Mtb inh 59.7
CC1CC(C)CN(S(=O)(=O)c2ccc(C(=O)Nc3nnc(-c4cccs4)o3)cc2)C1 (stereo not drawn)	BoNT-F LC inh inconclusive
O=C(COc1ccc2c3c(c(=O)oc2c1)CCC3)NC(Cc1ccc(Cl)cc1)C(=O)O (stereo not drawn)	none
O=C(NNC(=O)c1cc(F)c(F)cc1Cl)c1ccc(NS(=O)(=O)c2cccs2)cc1	none
CCCCSc1nnc(CCCCCNC(=O)OC(C)(C)C)o1	Autofluor counter 16992
CN(C)c1ccc(CN(C(=O)COc2ccc(F)cc2)C2CCS(=O)(=O)C2)cc1 (stereo not drawn)	Autofluor counter 20985
CN(C)c1ccc(/C=N/NC(=O)c2ccccc2)cc1	none
C=CCOC(=O)COc1ccc2c(C)c(CC)c(=O)oc2c1	Autofluor counter 23645, FBA Mtb inh 64.2
COc1cc(C(=O)NCCCCCCNC(=O)c2cc(OC)c(OC)c(OC)c2)cc(OC)c1OC	BoNT-F LC inh inconclusive
CC(=O)c1c(N2CCC(C(N)=O)CC2)nc(=S)n(-c2ccccc2)c1C	Autofluor counter 22860
CC(NC(=O)C(C)N1C(=O)c2cccc([N+](=O)[O-])c2C1=O)c1ccccc1 (stereo not drawn)	none
CN(C)/C(Cn1cncn1)=C1/N=C(c2c(F)cccc2F)OC1=O	none
CCOC(=O)C(C)N1N=C(/C=C/c2ccc(OC)cc2)CCC1=O (stereo not drawn)	GDH-TPI inh 41.8
COCCNC(=O)Cn1cnc([N+](=O)[O-])n1	none
COc1cc(C[C@H](C)[C@H](C)Cc2ccc3c(c2)OCO3)ccc1O	none
O=C(Cc1ccc([N+](=O)[O-])cc1)c1ccc(O)cc1O	GDH-TPI inh 51
CCN(Cc1ccccc1)C(=O)Cn1c(=O)n(CC(=O)NCc2ccco2)c(=O)c2sccc21	Autofluor counter 21886
CCOC(=O)N1CCN(C(=O)c2oc3ccc(S(=O)(=O)N4CCCCC4)cc3c2C)CC1	Autofluor counter 18639
Cc1ccc(C(=O)OCC(=O)c2ccc(CC(=O)N3CCOCC3)s2)cc1C	none
COc1ccc(-c2ccnc3nc(-n4cccc4)nn23)cc1	Autofluor counter 20861
CNC(=S)N1N=C(c2cccs2)CC1c1ccc(OC)cc1 (stereo not drawn)	GDH-TPI inh 47.9
CCOC(=O)c1ccccc1NC(=S)N1CCN(C(=O)c2ccco2)CC1	none
Cc1ccc(-c2nnc3n2N=C(c2ccc(Br)cc2)CS3)cc1	none
Cc1cc(NC(=O)c2ccccc2F)cc(C)c1OCC(=O)N1CCOCC1	none
C=CCn1c(SCC(=O)Nc2ccc(C(=O)OCC)cc2)nnc1-c1cccs1	none
Cc1cc(=O)oc2cc(NS(=O)(=O)c3ccc(F)cc3)ccc12	GDH-TPI inh 52, BoNT-F LC inh inconclusive (no result: FBA Mtb inh)
COc1ccc(/C=C2\SC(=O)N(CC(=O)N(C)C3CCS(=O)(=O)C3)C2=O)cc1 (stereo not drawn)	GDH-TPI inh 34
C=CCN1C(=O)c2oc3ccccc3c(=O)c2C1c1ccc(O)c(OC)c1 (stereo not drawn)	none
O=C(NCc1ccc(Cl)cc1)C1=Cc2cc(Cl)ccc2OC1	Autofluor counter 21246
NC(=O)COc1ccc2cc(-c3ccccc3)c(=O)oc2c1	GDH-TPI inh 31, FBA Mtb inh active
C/C(Cn1cnc([N+](=O)[O-])n1)=N\NC(=O)c1ccc(F)cc1	none
Cc1noc(/C=C/N(C)C)c1S(=O)(=O)N1CCN(c2ccc(F)cc2)CC1	GDH-TPI inh 34.0
Oc1c(Br)cc(Br)cc1/C=N/N1CCN(Cc2ccccc2)CC1	none
CCOc1ccccc1OCCC(=O)N1CCN(S(=O)(=O)c2ccccc2[N+](=O)[O-])CC1	Autofluor counter inconclusive
N#C/C(=C(/O)c1cccs1)c1nc2ccccc2[nH]1	GDH-TPI inh 39.1
c1coc(-c2ccnc3nc(-n4cccc4)nn23)c1	none
CCCn1c(NC(=O)c2cccc(S(=O)(=O)N3CCCC3)c2)nc2ccccc21	GDH-TPI inh 35, Autofluor counter 16663
CCCCn1c2nc3ccccc3nc2c2c(=O)n(C(C)CC)cnc21 (stereo not drawn)	none
CCCCn1c(N)c(N(CCC(C)C)C(=O)c2ccc3c(c2)OCCO3)c(=O)[nH]c1=O	none
CSC(=NC#N)N1CCN(c2ccccc2)CC1	BoNT A protease inconclusive, Autofluor counter 20884
O=C(C(=O)c1ccc(O)c(O)c1)c1ccc(O)c(O)c1	GDH-TPI inh 78
COc1cccc(-c2c(-c3cc(OC)cc(OC)c3)n(C)c3ccc(-c4ccc(OC)nc4)cc23)c1	none
Cc1ccc(CSCCNC(=O)c2cccc([N+](=O)[O-])c2)cc1	none
COc1ccc2nc(SCC(N)=O)[nH]c2c1	BoNT A protease inconclusive, Autofluor counter 22930
COC(=O)c1noc(-c2ccc(C)cc2)n1	Autofluor counter 23185
O=C(NCC1CCCO1)C1CCC(CNS(=O)(=O)c2ccccc2)CC1 (stereo not drawn)	none
CCOc1cccc2cc(-c3csc(NC(=O)CCC(=O)NCCN4CCCCC4C)n3)c(=O)oc12 (stereo not drawn)	GDH-TPI inh 34.1
COC(=O)c1sccc1NC(=O)c1ccc(Br)s1	Autofluor counter 22720
Cc1[nH]c2ccccc2c(=O)c1CN1CCCCCC1	none
Cc1ccc(C(=O)CSc2nc(-c3ccccc3)ccc2C#N)cc1	none
O/N=C/c1cccn1-c1ccc(O)cc1	Autofluor counter 23862
CCN(CC)Cc1c[nH]c2c(C(=O)OC)cccc12	FBA Mtb inh 67.0
O=C(N/N=C/c1ccc([N+](=O)[O-])o1)c1ccc(O)cc1	GDH-TPI inh 40
Cc1ccc(NC(=O)c2sc3nc(N4CCOCC4)c4c(c3c2N)CCCC4)cc1	none

High-throughput results deposited in PubChem by several laboratories.
